PubChem BioAssay (NCI)
Compounds without any hit were thinned out: in the full panel of roughly 79,000, 15% have a hit. No stated cut-off is given here; in the data, active means growth inhibition above about 70%; inactive means the rest.

Assays:
[1] = NCI Yeast Anticancer Drug Screen. Data for the rad50 strain (AID 155);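 further: 0% = growth of vehicle-only cultures of the same strain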; conditions: S. cerevisiae rad50 strain growth inhibition; at 50.0 µM; active compounds read high
Procedure, shortened: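 Genetically altered yeast (DNA repair pathway); compound treatment; growth inhibition vs vehicle ctrl.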

[2] = NCI Yeast Anticancer Drug Screen. Data for the mec2-1 strain (AID 157); conditions: S. cerevisiae mec2-1 strain, at 50.0 µM, active compounds read high
Procedure, shortened: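 Strain: mec2-1 (DNA repair/cell cycle alteration). Compound exposure, then growth measured; inhibition expressed relative to vehicle.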

[3] = NCI Yeast Anticancer Drug Screen. Data for the sgs1 mgt1 strain (AID 161);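 further: 0% = growth of cultures given vehicle only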; conditions: S. cerevisiae sgs1 mgt1 strain, at 50.0 µM, active compounds read high
Procedure, shortened: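 Genetically altered yeast, compound exposure, growth inhibition relative to vehicle.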

[4] = NCI Yeast Anticancer Drug Screen. Data for the cln2 rad14 strain (AID 165);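 further: 0% = growth equal to vehicle treated cultures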; conditions: S. cerevisiae cln2 rad14 strain, at 50.0 µM, active compounds read high
Procedure, shortened: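 Compounds are applied to the cln2 rad14 yeast strain, and growth is then compared with that of vehicle-treated cultures to give inhibition.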

[5] = NCI Yeast Anticancer Drug Screen. Data for the bub3 strain (AID 167); conditions: S. cerevisiae bub3 mutant strain, at 50.0 µM, active compounds read high
Procedure, shortened: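 Yeast carrying a defined mutation is treated with each compound, and growth is compared with that of vehicle-exposed cells to give inhibition.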

[6] = NCI Yeast Anticancer Drug Screen. Data for the mlh1 rad18 strain (AID 175); conditions: S. cerevisiae mlh1 rad18 strain growth inhibition; at 50.0 µM; active compounds read high
Procedure, shortened: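 Read-out is yeast growth inhibition, calculated against vehicle-only controls. The compound was applied to a strain engineered with DNA damage repair alterations.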

Measured: growth inhibition

O=C(O)c1ccc(O)cc1O
inactive: [1] 12.8% | [2] 18.6% | [3] -25.2% | [4] -29.4% | [5] -4.65% | [6] -2.5%

C[N+](C)(C)c1ncncn1
inactive: [1] 2.05% | [2] 1.5% | [3] -10.8% | [4] -21% | [5] -25.3% | [6] -0.1%

O=C(C[n+]1ccccc1)N/N=C(/CCC(=O)N(Cc1ccccc1)Cc1ccccc1)CC(=O)c1ccccc1
inactive: [1] -21.1% | [2] -21.8% | [3] -38% | [4] 0.85% | [5] -26.6% | [6] -21.8%

CNC(=O)Nc1ccnc(=O)[nH]1
inactive: [1] -10.6% | [2] -1.85% | [3] -6.15% | [4] -28.3% | [5] -9.55% | [6] -8.8%

CSc1nc(NC2OC(COC(C)=O)C(OC(C)=O)C(OC(C)=O)C2OC(C)=O)c(N=C(C)C(C)=O)c(=O)n1C (stereo unspecified)
inactive: [1] 16.2% | [2] -7.75% | [3] -14.2% | [4] 9.7% | [5] 1.2% | [6] 6.95%

CC(C)C(C)NC(=O)C(C)(C)C(C)(C)C (stereo unspecified)
inactive: [1] -4.85% | [2] -6.35% | [3] 10.6% | [4] -11.2% | [5] -0.7% | [6] -5.55%

N#CC(N)c1ccc(OCCCCCCCCCCOc2ccc(C(N)C#N)cc2)cc1 (stereo unspecified)
inactive: [1] 1.5% | [2] 2.65% | [3] -27.2% | [4] -7.8% | [5] -17.4% | [6] -20.8%

CC1SC2=NC3=C(c4ccccc4C3=O)C(c3ccc(F)cc3)N2C1=O (stereo unspecified)
inactive: [1] 34.4% | [2] 24.2% | [3] 35.8% | [4] 32% | [5] 47.1% | [6] 22.8%

Cc1c2c(C#N)nccc2c(C)c2c1c1ccccc1n2Cc1ccccc1
inactive: [1] 33.5% | [2] 14.1% | [3] -8.3% | [4] 20.9% | [5] -28.7% | [6] -45.6%

Cc1ccc(S(=O)(=O)c2ccc(C)cc2C(=O)O)cc1
inactive: [1] -8.6% | [2] -19.3% | [3] -1.4% | [4] -9.8% | [5] -30.2% | [6] -22.4%

CC(=O)Nc1c(C)cccc1[N+](=O)[O-]
inactive: [1] 5.35% | [2] -14.2% | [3] 0% | [4] -17.6% | [5] 2.8% | [6] 3.65%

COc1ccc2[nH]c3c(c2c1)-c1ncncc1CC3
inactive: [1] 37.4% | [2] -9.65% | [3] -3.7% | [4] 6.1% | [5] 40.4% | [6] 24.4%

O=C(OCC(OC(=O)c1ccccc1)C(OC(=O)c1ccccc1)C(OC(=O)c1ccccc1)C(COC(=O)c1ccccc1)OC(=O)c1ccccc1)c1ccccc1 (stereo unspecified)
inactive: [1] 22.1% | [2] 10% | [3] 10.7% | [4] 5.55% | [5] -5.45% | [6] 7.65%

CCOC(=O)c1ccc(N=C2C(=S)N(c3ccc(C(=O)OCC)cc3)C(=N)N2/N=C/c2ccccc2)cc1
inactive: [1] 19.4% | [2] 13.4% | [3] 11.5% | [4] -4.55% | [5] 31.9% | [6] 1.95%

CC(=O)Oc1ccc2cc(Br)ccc2c1N(C(C)=O)C(C)=O
inactive: [1] 13.1% | [2] -7.35% | [3] 10.8% | [4] -66.5% | [5] 24.6% | [6] -1.85%

CCOC(=O)C(CC1OCCO1)C1=NC(C)(C)CC(C)O1 (stereo unspecified)
inactive: [1] -18.4% | [2] 1.2% | [3] -11.4% | [4] -0.05% | [5] -7% | [6] 3.85%

N#C/C(=C\c1cc(Br)cc(Br)c1O)c1ccc([N+](=O)[O-])cc1
inactive: [1] -2.7% | [2] -10.9% | [3] -6.8% | [4] 17.1% | [5] 22.3% | [6] -2.6%

Cc1c(-c2ccccc2)[nH]c2ccc(Cl)cc2c1=O
inactive: [1] -7.5% | [2] -30.9% | [3] 28.9% | [4] 2.8% | [5] -5.1% | [6] 6.25%

COc1cc2c(cc1OC)C(=O)N(c1ccc(O)cc1)C2=O
inactive: [1] -8.25% | [2] -17.6% | [3] -7.8% | [4] 20.8% | [5] 12.3% | [6] 3.9%

CCCCc1noc(N)c1SCC
inactive: [1] 5.45% | [2] 9.5% | [3] 1.2% | [4] -39.6% | [5] -9.2% | [6] 3.7%

S=c1[nH]c2ccccc2n1CCc1ccncc1
inactive: [1] -6.8% | [2] -15.1% | [3] 22.2% | [4] -1.5% | [5] 1.05% | [6] 3.5%

ClC1(Cl)CC1c1ccccc1 (stereo unspecified)
inactive: [1] 0.1% | [2] 11.9% | [3] 6.8% | [4] -9.7% | [5] 1.45% | [6] 14.7%

COc1ccc(C2S/C(=C\c3cccc(OC)c3)C(=O)N2NC(=O)Cc2ccccc2)cc1 (stereo unspecified)
inactive: [1] -12.8% | [2] -27.1% | [3] -2.75% | [4] -37.5% | [5] -19.4% | [6] -10.8%

CCCCOS(=O)(=O)c1ccc([N+](C)(C)C)cc1
inactive: [1] 3.9% | [2] 1.75% | [3] -10.6% | [4] 12.2% | [5] 0.6% | [6] -7%

N#CC(NC12CC3CC(CC(C3)C1)C2)c1ccc2c(c1)OCO2 (stereo unspecified)
inactive: [1] -14.9% | [2] -5.6% | [3] -20.9% | [4] -17.1% | [5] -47.8% | [6] -44.4%

Fc1ccc(Nc2cc(F)cc(F)c2)cc1
inactive: [1] 22.7% | [2] 8.45% | [3] 17.4% | [4] 3.2% | [5] 10.6% | [6] 11.1%

CC(CC(=O)O)C(C)C(=O)O (stereo unspecified)
inactive: [1] -7.9% | [2] -4.45% | [3] -6.4% | [4] -7.7% | [5] 0.5% | [6] -13.4%

Cn1c(=O)cc(NC2OC(CO)C(O)C(O)C2O)[nH]c1=O (stereo unspecified)
inactive: [1] 2.1% | [2] -3.3% | [3] 24.8% | [4] -5.3% | [5] 0.75% | [6] 11.5%

ON(C=Nc1ccccc1)c1ccccc1
inactive: [1] 17% | [2] 19.1% | [3] 6.35% | [4] -11.5% | [5] -3.25% | [6] 7.05%

C=CCNC(=S)/N=C/c1c(C(=O)OCC)[nH]n(-c2ccccc2)c1=O
inactive: [1] -27.8% | [2] -19.5% | [3] -44.8% | [4] -32.8% | [5] -26% | [6] -54.6%

COc1ccc(C(O)C(C)(C(=O)O)c2ccccc2)cc1 (stereo unspecified)
inactive: [1] 2.95% | [2] 2.25% | [3] 4.6% | [4] -6.35% | [5] -5.05% | [6] 8.55%

CC(=O)NCC(N)=S
inactive: [1] 5.85% | [2] -24.1% | [3] 0.65% | [4] -1.55% | [5] 5.3% | [6] 4%

CC(C)C(Br)C(=O)N1CCOCC1 (stereo unspecified)
inactive: [1] -0.4% | [2] -17.9% | [3] -5.2% | [4] -20.6% | [5] -9.6% | [6] -5.15%

N#Cc1c(C(F)(F)F)cc(-c2cccs2)nc1SC(C(=O)Nc1c(F)cccc1F)c1ccccc1 (stereo unspecified)
inactive: [1] 15.8% | [2] -19.6% | [3] 23% | [4] 20.2% | [5] 15% | [6] 25.9%

O=C1CCC2c3ccccc3NCN12 (stereo unspecified)
inactive: [1] 7.05% | [2] 7.75% | [3] -35.6% | [4] 22.4% | [5] -15.2% | [6] -31.8%

CS(=O)CC(Nc1ccccc1)c1ccccc1 (stereo unspecified)
inactive: [1] -3.75% | [2] -12.8% | [3] -10.6% | [4] 2% | [5] -25.6% | [6] -3.45%

CC1CC(C)OC(C)(Cc2ccccc2)O1 (stereo unspecified)
inactive: [1] 23.8% | [2] 20.4% | [3] 25.6% | [4] -19.9% | [5] -2.15% | [6] -13.9%

CCNC(=O)OCCN(C)CCOC(=O)NCC
inactive: [1] -10% | [2] 9.55% | [3] -4.15% | [4] -20% | [5] -7.7% | [6] -0.7%

COc1c2occc2c(Br)c2ccc(=O)oc12
inactive: [1] 13% | [2] 0.35% | [3] 19.4% | [4] 7.45% | [5] 51.8% | [6] 8.6%

C=CC(=O)OCC(C)(C)[N+](=O)[O-]
inactive: [1] 18.4% | [2] 15.7% | [3] 12.8% | [4] 2.35% | [5] -3.65% | [6] 1.55%

Cc1cc(Cl)cc(C)c1O
inactive: [1] 39.8% | [2] -10.3% | [3] 6.15% | [4] 0.95% | [5] 14.9% | [6] 11.8%
